Experimental data from PubChem BioAssay (NCI).
The panel holds about 83,000 compounds, 20% with a hit somewhere; the sample as a whole holds those more often.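 Step 1: grow cells in 96-well plates. Step 2: add test compound at a single concentration. Step 3: incubate 48 h. Step 4: record percent growth.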 Activity calls are given as the source filed them. How the source made its calls: active means growth percent below 10; inactive means the rest.

Legend:
Assay in all cases: NCI-60 one-dose screen, 48 h (100 = growth as untreated, 0 = no growth, -100 = all killed)
Conditions in all cases: 10 µM unless noted
SK-MEL-2 melanoma = tested on: SK-MEL-2 melanoma
EKVX NSCLC = tested on: EKVX NSCLC
SN12C renal = tested on: SN12C renal
UO-31 renal = tested on: UO-31 renal
TK-10 renal = tested on: TK-10 renal
ACHN renal = tested on: ACHN renal
CAKI-1 renal = tested on: CAKI-1 renal
A498 renal = tested on: A498 renal
CCRF-CEM leukemia = tested on: CCRF-CEM leukemia
MOLT-4 leukemia = tested on: MOLT-4 leukemia

Measured: growth

Nc1ccc(C(OC(=O)c2cc3ccccc3c(Cc3c(O)c(C(=O)OC(c4ccc(N)cc4)(c4ccc(N)cc4)c4ccc(N)cc4)cc4ccccc34)c2O)(c2ccc(N)cc2)c2ccc(N)cc2)cc1
inactive: UO-31 renal 29% | TK-10 renal 44.6% | ACHN renal 47.5% | CAKI-1 renal 11.3% | CCRF-CEM leukemia 21.6% | MOLT-4 leukemia 21%
active: SK-MEL-2 melanoma -17.2% | EKVX NSCLC -5.75% | SN12C renal -2.33% | A498 renal -3.31%

CC(=O)O[C@H]1[C@H](CC#CC#CC[C@@H]2C[C@]3(C)[C@H]4CC=C5[C@H]6[C@@H](C)[C@H](C)CC[C@]6(C(=O)NCCCCCCCCN)CC[C@@]5(C)[C@]4(C)CC[C@H]3C(C)(C)[C@H]2OC(C)=O)C[C@]2(C)[C@H]3CC=C4[C@H]5[C@@H](C)[C@H](C)CC[C@]5(C(=O)NCCCCCCCCN)CC[C@@]4(C)[C@]3(C)CC[C@H]2C1(C)C
inactive: SK-MEL-2 melanoma 125% | EKVX NSCLC 110% | SN12C renal 97.8% | UO-31 renal 73.7% | TK-10 renal 145% | ACHN renal 119% | CAKI-1 renal 101% | A498 renal 118% | CCRF-CEM leukemia 105% | MOLT-4 leukemia 103%

C#CC[C@@H]1C[C@]2(C)[C@H]3CC[C@@H]4[C@H]5C(C(=C)C)CC[C@]5(C(=O)NCCN(CCN)CCN)CC[C@@]4(C)[C@]3(C)CC[C@H]2C(C)(C)[C@H]1OC(C)=O (some centres undefined)
inactive: SK-MEL-2 melanoma 112% | EKVX NSCLC 31% | SN12C renal 87.8% | UO-31 renal 74.7% | TK-10 renal 95% | ACHN renal 91.3% | CAKI-1 renal 56.3% | A498 renal 128% | CCRF-CEM leukemia 22.5% | MOLT-4 leukemia 31.1%

O=C(Nc1ccccc1Cl)Oc1ccc2ccccc2c1
inactive: SK-MEL-2 melanoma 97.3% | EKVX NSCLC 98.9% | SN12C renal 99.3% | UO-31 renal 68.7% | TK-10 renal 130% | ACHN renal 98.3% | CAKI-1 renal 97.8% | A498 renal 100% | CCRF-CEM leukemia 114% | MOLT-4 leukemia 78.2%

COc1ccc(Br)c2ccccc12
inactive: SK-MEL-2 melanoma 113% | EKVX NSCLC 94% | SN12C renal 112% | UO-31 renal 70.3% | TK-10 renal 118% | ACHN renal 102% | CAKI-1 renal 95.3% | A498 renal 135% | CCRF-CEM leukemia 103% | MOLT-4 leukemia 91.6%

CCNC(=S)N(Cc1ccccc1)Cc1ccccc1
inactive: SK-MEL-2 melanoma 98.6% | EKVX NSCLC 93.1% | SN12C renal 103% | UO-31 renal 74.6% | TK-10 renal 106% | ACHN renal 96.3% | CAKI-1 renal 93.5% | A498 renal 116% | CCRF-CEM leukemia 132% | MOLT-4 leukemia 82.4%

O=C(O)c1ccccc1N=Cc1ccccc1
inactive: SK-MEL-2 melanoma 108% | EKVX NSCLC 101% | SN12C renal 110% | UO-31 renal 97.5% | TK-10 renal 103% | ACHN renal 105% | CAKI-1 renal 96.3% | A498 renal 117% | CCRF-CEM leukemia 88.5% | MOLT-4 leukemia 94.6%

Cc1ccc(/C=C/C(=N/N=C(N)N)c2ccccc2)cc1
inactive: SK-MEL-2 melanoma 49.3% | EKVX NSCLC 35.4% | SN12C renal 34.3% | UO-31 renal 21.7% | TK-10 renal 44% | ACHN renal 48.5% | CAKI-1 renal 16.4% | CCRF-CEM leukemia 25.2% | MOLT-4 leukemia 24%
active: A498 renal -5.04%

CN1CCN(Cc2ccc(NC(=O)c3cnc(F)c(C#Cc4cnc(N)c5ncccc45)c3)cc2C(F)(F)F)CC1
active: SK-MEL-2 melanoma -30.1% | UO-31 renal 7.5% | A498 renal -25.8% | MOLT-4 leukemia 8.73%
inactive: EKVX NSCLC 23.7% | SN12C renal 11.7% | TK-10 renal 28.7% | ACHN renal 10.1% | CAKI-1 renal 13.1% | CCRF-CEM leukemia 18.2%

CCOC(=O)C(Nc1ccccc1)C(=O)OCC
inactive: SK-MEL-2 melanoma 108% | EKVX NSCLC 108% | SN12C renal 99.3% | UO-31 renal 74.8% | TK-10 renal 107% | ACHN renal 99.3% | CAKI-1 renal 105% | A498 renal 126% | CCRF-CEM leukemia 111% | MOLT-4 leukemia 83%

CCOC(C)(c1ccc(Cl)cc1)C1CCNCC1 (centres undefined)
inactive: SK-MEL-2 melanoma 106% | EKVX NSCLC 72.9% | SN12C renal 100% | UO-31 renal 80.6% | TK-10 renal 96.1% | ACHN renal 98.4% | CAKI-1 renal 100% | A498 renal 86.1% | CCRF-CEM leukemia 109% | MOLT-4 leukemia 81.7%

CC(C)c1[nH]ncc1-c1nc2ccc3[nH]ncc3c2c2c1CCCC2
inactive: SK-MEL-2 melanoma 68.6% | EKVX NSCLC 13.5% | SN12C renal 35.2% | UO-31 renal 12.3% | TK-10 renal 22.7% | ACHN renal 16.8% | CAKI-1 renal 17.6% | CCRF-CEM leukemia 28.8%
active: A498 renal -12.7% | MOLT-4 leukemia 9.07%

O=C1C=CC(=O)N1CO
inactive: SK-MEL-2 melanoma 123% | EKVX NSCLC 138% | SN12C renal 99% | UO-31 renal 89.1% | TK-10 renal 114% | ACHN renal 108% | CAKI-1 renal 117% | A498 renal 113% | CCRF-CEM leukemia 101%
active: MOLT-4 leukemia -32.2%

COc1ccc(-c2oc(=O)ccc2-c2cc(OC)c(OC)c(OC)c2)cc1F
inactive: SK-MEL-2 melanoma 92.8% | EKVX NSCLC 99.6% | SN12C renal 87.9% | UO-31 renal 47.3% | TK-10 renal 88.2% | ACHN renal 87.1% | CAKI-1 renal 52.9% | A498 renal 83.4% | CCRF-CEM leukemia 57.6% | MOLT-4 leukemia 83.6%

CN1CCN(Cc2ccc(NC(=O)c3cncc(C#Cc4ncc5cnccn45)c3)cc2C(F)(F)F)CC1
active: SK-MEL-2 melanoma -12.9%
inactive: EKVX NSCLC 77.2% | SN12C renal 54.5% | UO-31 renal 18.3% | TK-10 renal 81.4% | ACHN renal 30.7% | CAKI-1 renal 31.5% | A498 renal 65.2% | CCRF-CEM leukemia 41.9% | MOLT-4 leukemia 43.5%

C=CCN(CCOC(=O)c1ccc([N+](=O)[O-])cc1)CCOC(=O)c1ccc([N+](=O)[O-])cc1
inactive: SK-MEL-2 melanoma 110% | EKVX NSCLC 96.1% | SN12C renal 143% | UO-31 renal 69.9% | TK-10 renal 114% | ACHN renal 95% | CAKI-1 renal 86.1% | A498 renal 95.2% | CCRF-CEM leukemia 94.3% | MOLT-4 leukemia 96.2%

O=C(Nc1cccc(Cl)c1)Nc1cc(C(F)(F)F)ccc1Cl
inactive: EKVX NSCLC 16% | UO-31 renal 10.7% | TK-10 renal 16.9% | A498 renal 61.7% | CCRF-CEM leukemia 17% | MOLT-4 leukemia 10.1%
active: SK-MEL-2 melanoma 4.93% | SN12C renal -24.4% | ACHN renal 2.64% | CAKI-1 renal 9.58%

Oc1[nH]c2ccc(Cl)cc2c1/C=c1/ccc2c(c1)N=C(c1ccc(F)cc1)N=2
active: CCRF-CEM leukemia 7.83%
inactive: SK-MEL-2 melanoma 92.3% | EKVX NSCLC 40.4% | SN12C renal 74.1% | UO-31 renal 61.4% | TK-10 renal 111% | ACHN renal 86.6% | CAKI-1 renal 44.5% | A498 renal 56.1% | MOLT-4 leukemia 35%

CCc1ccc(Nc2ncnc3c2cnn3-c2cccc(Br)c2)cc1
inactive: SK-MEL-2 melanoma 108% | EKVX NSCLC 102% | SN12C renal 101% | UO-31 renal 85.6% | TK-10 renal 107% | ACHN renal 108% | CAKI-1 renal 89.3% | A498 renal 70.7% | CCRF-CEM leukemia 131% | MOLT-4 leukemia 101%

COc1cc2nccc(Oc3ccc(NC(=O)C4(C(=O)Nc5ccc(F)cc5)CC4)cc3)c2cc1O
inactive: SK-MEL-2 melanoma 88.1% | EKVX NSCLC 71.1% | SN12C renal 30.5% | UO-31 renal 54.4% | TK-10 renal 76.8% | ACHN renal 67.8% | CAKI-1 renal 78.1% | A498 renal 59.4% | CCRF-CEM leukemia 29% | MOLT-4 leukemia 44.9%

COC(=O)CNS(=O)(=O)c1ccc2c(c1)Cc1cc(S(=O)(=O)NCC(=O)OC)ccc1-2
inactive: SK-MEL-2 melanoma 108% | EKVX NSCLC 99.6% | SN12C renal 97.5% | UO-31 renal 87.1% | TK-10 renal 107% | ACHN renal 102% | CAKI-1 renal 92.1% | A498 renal 106% | CCRF-CEM leukemia 104% | MOLT-4 leukemia 99.8%

COc1cccc(/C=N/N=C(N)N)c1
inactive: SK-MEL-2 melanoma 107% | EKVX NSCLC 102% | SN12C renal 95.2% | UO-31 renal 82.6% | TK-10 renal 113% | ACHN renal 100% | CAKI-1 renal 104% | A498 renal 78% | CCRF-CEM leukemia 108% | MOLT-4 leukemia 115%

Cc1c(C)c(C)c([N+](=O)[O-])c([N+](=O)[O-])c1C
inactive: SK-MEL-2 melanoma 103% | EKVX NSCLC 90.7% | SN12C renal 98.7% | UO-31 renal 81.8% | TK-10 renal 91.3% | ACHN renal 98.9% | CAKI-1 renal 90.8% | A498 renal 67.9% | CCRF-CEM leukemia 121%

O=C(OCc1ccc2c(Br)cc(Br)c(O)c2n1)c1cc2ccccc2[nH]1
active: SK-MEL-2 melanoma -20.6% | EKVX NSCLC -65.5% | SN12C renal -79.2% | UO-31 renal -100% | TK-10 renal -94.2% | ACHN renal -100% | CAKI-1 renal -97.6% | A498 renal -1.86% | CCRF-CEM leukemia 2.81% | MOLT-4 leukemia -8.64%

CN1CCN(Cc2ccc(NC(=O)c3cncc(C#Cc4cnc5cccnn45)c3)cc2C(F)(F)F)CC1
active: SK-MEL-2 melanoma -58.6% | EKVX NSCLC -39.1% | SN12C renal 3.05% | UO-31 renal 0.419% | TK-10 renal -4.27% | ACHN renal 5.04% | CAKI-1 renal 5.93% | A498 renal -33.1% | CCRF-CEM leukemia 5.9% | MOLT-4 leukemia -1.76%

Cc1c(O)c(=O)n(-c2ccccc2)n1C
inactive: SK-MEL-2 melanoma 112% | EKVX NSCLC 120% | SN12C renal 98.2% | UO-31 renal 79.6% | TK-10 renal 112% | ACHN renal 96.5% | CAKI-1 renal 107% | A498 renal 120% | CCRF-CEM leukemia 118% | MOLT-4 leukemia 84.2%

CN(C)c1ccc(C(c2ccccc2)c2ccc(N(C)C)cc2)cc1
inactive: SK-MEL-2 melanoma 89.1% | EKVX NSCLC 102% | SN12C renal 92.6% | UO-31 renal 62.1% | TK-10 renal 122% | ACHN renal 97.9% | CAKI-1 renal 93.1% | A498 renal 107% | CCRF-CEM leukemia 99.2% | MOLT-4 leukemia 85.7%
